Experimental data published in the supplement of paper PMC11732987, “Enantioselective OTUD7B fragment discovery through chemoproteomics screening and high-throughput optimisation” (Communications Chemistry, 2025).
Values without a mark were called inactive.

Tests used:
Test in all cases: log2 ratio of Biotin-Ahx-Ub-VS probe labelling (fragment/DMSO); higher = less target engagement (more negative = stronger competition), active = hit call of the paper (q ≤ 0.05, log2 ratio ≤ -1)
Settings in all cases: compound concentration: 200 uM; treatment time: 3 h
[1] = biological target: T1, OTUD6B (UniProt Q8N6M0)
T1 sequence (whole entry): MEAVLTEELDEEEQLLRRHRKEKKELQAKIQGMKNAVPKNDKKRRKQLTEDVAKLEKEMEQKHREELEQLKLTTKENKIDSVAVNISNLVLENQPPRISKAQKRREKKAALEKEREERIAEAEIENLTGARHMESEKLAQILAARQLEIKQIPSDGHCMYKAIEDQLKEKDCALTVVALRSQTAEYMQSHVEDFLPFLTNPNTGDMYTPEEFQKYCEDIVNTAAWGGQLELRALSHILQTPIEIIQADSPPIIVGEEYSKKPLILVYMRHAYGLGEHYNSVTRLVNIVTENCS
Summary of the method: (§1)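 Global-median-normalised Spectronaut label-free quantities were compared by unpaired t-test, and values are average log2 ratios of fragment over vehicle. Only proteins with ≥2 unique peptides were used. HEK293T lysate (495 µg per sample) was treated in triplicate with fragment at 200 µM or vehicle for 3 h and then with Biotin-Ahx-Ub-VS at 0.5 µM final for 1 h. Labelled DUBs were then NeutrAvidin-enriched, digested with LysC and trypsin, and run by diaPASEF LC-MS/MS.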

[2] = biological target: T2, OTUD7B (UniProt Q6GQQ9)
T2 sequence (whole entry): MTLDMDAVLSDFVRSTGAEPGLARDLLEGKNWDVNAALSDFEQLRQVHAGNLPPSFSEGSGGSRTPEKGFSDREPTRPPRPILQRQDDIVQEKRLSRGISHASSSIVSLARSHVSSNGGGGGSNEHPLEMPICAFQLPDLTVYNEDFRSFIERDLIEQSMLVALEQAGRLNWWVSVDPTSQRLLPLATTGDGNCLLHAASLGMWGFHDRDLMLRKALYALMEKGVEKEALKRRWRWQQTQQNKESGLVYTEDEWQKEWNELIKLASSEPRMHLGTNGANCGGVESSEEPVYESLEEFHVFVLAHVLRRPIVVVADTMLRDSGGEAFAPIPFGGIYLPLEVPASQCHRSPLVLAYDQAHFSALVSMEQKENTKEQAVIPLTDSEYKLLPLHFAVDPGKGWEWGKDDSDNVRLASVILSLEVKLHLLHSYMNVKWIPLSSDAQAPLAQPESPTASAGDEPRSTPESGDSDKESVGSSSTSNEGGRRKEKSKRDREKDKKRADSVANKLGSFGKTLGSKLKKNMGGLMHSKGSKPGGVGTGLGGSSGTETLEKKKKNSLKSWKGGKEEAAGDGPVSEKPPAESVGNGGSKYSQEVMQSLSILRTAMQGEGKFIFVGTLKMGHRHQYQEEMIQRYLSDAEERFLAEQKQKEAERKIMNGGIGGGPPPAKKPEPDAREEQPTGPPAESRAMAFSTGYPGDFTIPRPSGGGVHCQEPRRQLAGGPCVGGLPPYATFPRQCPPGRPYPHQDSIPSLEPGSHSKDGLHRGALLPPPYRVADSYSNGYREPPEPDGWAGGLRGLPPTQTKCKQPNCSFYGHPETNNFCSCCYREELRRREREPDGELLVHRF
Summary of the method: as §1

[3] = biological target: PRPF8 (UniProt Q6P2Q9)
Summary of the method: as §1

[4] = biological target: T3, PSMD7 (UniProt P51665)
T3 sequence (whole entry): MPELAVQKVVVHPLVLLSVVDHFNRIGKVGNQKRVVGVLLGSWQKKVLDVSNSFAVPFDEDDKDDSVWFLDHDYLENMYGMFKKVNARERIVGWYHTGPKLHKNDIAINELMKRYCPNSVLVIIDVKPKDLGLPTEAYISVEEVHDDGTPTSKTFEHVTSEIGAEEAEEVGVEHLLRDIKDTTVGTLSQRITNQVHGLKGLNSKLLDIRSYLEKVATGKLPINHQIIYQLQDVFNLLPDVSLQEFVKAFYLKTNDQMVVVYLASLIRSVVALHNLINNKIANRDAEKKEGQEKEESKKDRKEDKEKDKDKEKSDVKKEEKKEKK
Summary of the method: as §1

[5] = biological target: UCHL1 (UniProt P09936)
Summary of the method: as §1

[6] = biological target: T4, UCHL3 (UniProt P15374)
T4 sequence (whole entry): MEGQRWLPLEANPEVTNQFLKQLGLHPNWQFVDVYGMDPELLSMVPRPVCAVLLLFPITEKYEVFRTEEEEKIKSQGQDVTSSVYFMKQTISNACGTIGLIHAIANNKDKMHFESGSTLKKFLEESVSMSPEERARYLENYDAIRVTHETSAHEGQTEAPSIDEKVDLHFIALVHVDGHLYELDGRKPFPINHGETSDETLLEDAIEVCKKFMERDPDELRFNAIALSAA
Summary of the method: as §1

[7] = biological target: T5, UCHL5 (UniProt Q9Y5K5)
T5 sequence (whole entry): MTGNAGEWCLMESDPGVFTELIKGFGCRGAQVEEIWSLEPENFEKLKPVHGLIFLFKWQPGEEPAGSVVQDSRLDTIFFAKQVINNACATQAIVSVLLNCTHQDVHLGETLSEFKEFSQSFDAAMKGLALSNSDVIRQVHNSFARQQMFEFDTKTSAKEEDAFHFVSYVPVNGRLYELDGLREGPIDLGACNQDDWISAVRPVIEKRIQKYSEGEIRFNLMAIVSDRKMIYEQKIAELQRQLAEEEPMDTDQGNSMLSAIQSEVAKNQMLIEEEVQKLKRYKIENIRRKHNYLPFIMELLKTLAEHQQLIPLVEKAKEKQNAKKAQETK
Summary of the method: as §1

[8] = biological target: USP10 (UniProt Q14694)
Summary of the method: as §1

[9] = biological target: T6, USP15 (UniProt Q9Y4E8)
T6 sequence (whole entry): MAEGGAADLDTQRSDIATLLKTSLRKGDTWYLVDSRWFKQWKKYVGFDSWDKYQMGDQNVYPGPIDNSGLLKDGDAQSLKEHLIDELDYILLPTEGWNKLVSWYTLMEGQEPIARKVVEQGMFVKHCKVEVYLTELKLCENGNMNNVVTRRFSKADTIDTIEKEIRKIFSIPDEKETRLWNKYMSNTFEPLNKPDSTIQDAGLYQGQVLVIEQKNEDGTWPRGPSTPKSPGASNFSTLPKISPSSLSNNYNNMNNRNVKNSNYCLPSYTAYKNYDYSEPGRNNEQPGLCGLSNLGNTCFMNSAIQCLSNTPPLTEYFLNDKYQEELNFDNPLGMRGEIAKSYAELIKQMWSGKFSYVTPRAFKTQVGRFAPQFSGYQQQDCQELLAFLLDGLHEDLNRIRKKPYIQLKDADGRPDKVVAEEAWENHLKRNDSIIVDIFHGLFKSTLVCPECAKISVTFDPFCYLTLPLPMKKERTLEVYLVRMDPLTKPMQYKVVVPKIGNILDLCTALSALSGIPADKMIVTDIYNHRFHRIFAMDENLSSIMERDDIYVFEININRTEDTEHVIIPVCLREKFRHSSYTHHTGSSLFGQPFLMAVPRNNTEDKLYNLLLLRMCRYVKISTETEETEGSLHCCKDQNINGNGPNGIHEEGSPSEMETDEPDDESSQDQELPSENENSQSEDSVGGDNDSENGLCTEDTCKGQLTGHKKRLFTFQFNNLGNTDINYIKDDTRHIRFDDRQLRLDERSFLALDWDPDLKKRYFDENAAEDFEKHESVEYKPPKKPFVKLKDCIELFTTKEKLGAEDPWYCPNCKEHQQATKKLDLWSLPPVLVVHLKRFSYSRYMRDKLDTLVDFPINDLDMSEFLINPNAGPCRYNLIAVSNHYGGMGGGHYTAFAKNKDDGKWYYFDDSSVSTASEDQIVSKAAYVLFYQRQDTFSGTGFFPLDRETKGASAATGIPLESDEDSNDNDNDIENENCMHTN
Summary of the method: as §1

Chain of USP10 (Q14694 whole entry): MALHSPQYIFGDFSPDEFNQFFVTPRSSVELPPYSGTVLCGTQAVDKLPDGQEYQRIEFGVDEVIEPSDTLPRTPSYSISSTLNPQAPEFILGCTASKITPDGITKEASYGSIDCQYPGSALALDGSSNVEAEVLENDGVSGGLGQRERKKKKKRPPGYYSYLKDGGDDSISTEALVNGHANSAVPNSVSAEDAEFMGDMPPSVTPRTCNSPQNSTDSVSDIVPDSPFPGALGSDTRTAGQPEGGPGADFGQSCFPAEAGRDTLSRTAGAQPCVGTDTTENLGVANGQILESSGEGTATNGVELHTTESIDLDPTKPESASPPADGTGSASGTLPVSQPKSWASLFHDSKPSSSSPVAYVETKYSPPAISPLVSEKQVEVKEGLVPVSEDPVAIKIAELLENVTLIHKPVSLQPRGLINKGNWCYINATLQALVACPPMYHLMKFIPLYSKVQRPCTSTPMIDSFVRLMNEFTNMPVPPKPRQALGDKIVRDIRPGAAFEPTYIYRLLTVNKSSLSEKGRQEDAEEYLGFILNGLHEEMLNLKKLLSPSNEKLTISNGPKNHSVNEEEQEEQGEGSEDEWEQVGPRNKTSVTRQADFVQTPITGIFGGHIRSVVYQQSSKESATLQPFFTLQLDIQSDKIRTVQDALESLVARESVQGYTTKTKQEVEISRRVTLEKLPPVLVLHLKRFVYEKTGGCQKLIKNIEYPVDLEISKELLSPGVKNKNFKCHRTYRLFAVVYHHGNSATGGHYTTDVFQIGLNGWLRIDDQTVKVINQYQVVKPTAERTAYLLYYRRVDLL
Chain of UCHL1 (P09936 whole entry, looked up): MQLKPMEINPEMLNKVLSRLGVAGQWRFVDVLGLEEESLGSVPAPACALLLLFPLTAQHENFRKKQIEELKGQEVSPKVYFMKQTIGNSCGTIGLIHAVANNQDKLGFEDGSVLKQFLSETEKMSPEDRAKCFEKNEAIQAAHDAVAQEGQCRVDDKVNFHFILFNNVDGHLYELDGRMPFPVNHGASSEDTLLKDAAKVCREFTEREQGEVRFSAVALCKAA

CC(NC(=O)CCl)c1csc(-c2ccccc2)n1.Cl (centres undefined)
log2 ratio of Biotin-Ahx-Ub-VS probe labelling [1]: -0.597
log2 ratio of Biotin-Ahx-Ub-VS probe labelling [2]: -1.07 (active)
log2 ratio of Biotin-Ahx-Ub-VS probe labelling [3]: -0.0372
log2 ratio of Biotin-Ahx-Ub-VS probe labelling [4]: -0.175
log2 ratio of Biotin-Ahx-Ub-VS probe labelling [5]: -1.3 (active)
log2 ratio of Biotin-Ahx-Ub-VS probe labelling [6]: -0.457
log2 ratio of Biotin-Ahx-Ub-VS probe labelling [7]: -0.71
log2 ratio of Biotin-Ahx-Ub-VS probe labelling [8]: -0.126
log2 ratio of Biotin-Ahx-Ub-VS probe labelling [9]: -0.386
